Only some compounds are listed: those with a hit (about 3% of all), similar ones and a draw of the others.
PAFAH2 inh – inhibitors of human PAFAH2; Q99487; recombinant PAFAH2, FP-rhodamine activity probe, fluorescence polarization; inhibition, % at 3.39 µM; hit rate 0.99% among 340,000; AID 492956;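 active = inhibition above the mean over all tested compounds plus 3 SD, cut at about 30% in these data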;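 note: inhibitors block probe labeling of enzyme so polarization drops; 0% = enzyme with DMSO and 100% = wells lacking PAFAH2 protein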
PP5 inh – inhibitors of human protein phosphatase 5 (PP5); AID 1987; hit rate 0.18% among 320,000; purified PP5c, OMFP substrate fluorescence; P53041; inhibition, % at 6.7 µM;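 active = inhibition above the campaign's mean inhibition across all tested compounds plus 3 SD, cut at about 9.5% in these data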;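 note: 0% = DMSO only and 100% = 100 µM cantharidin control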
CTSL1 counter – counter-screen for PFM18AAP inhibitors: inhibitors of F. hepatica cathepsin L1. AID 1906. hit rate 0.49% among 300,000. inhibition, % at 5.96 µM. recombinant F. hepatica cathepsin L1, Z-Leu-Arg-MCA fluorescence;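 active = inhibition above the mean of all tested compounds plus 3 SD, set per screening campaign, cut at about 17% in these data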;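 note: 0% = plate median of test compound wells and 100% = 1 µM Z-Phe-Ala-diazomethylketone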
PAFAH1B3 inh – inhibitors of human PAFAH1B3. AID 492972. inhibition, % at 3.39 µM. recombinant PAFAH1B3, FP-rhodamine probe, fluorescence polarization. hit rate 0.28% among 340,000;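 active = inhibition above the screen-wide average of all tested compounds plus 3 SD, cut at about 25% in these data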;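 note: 0% = enzyme with DMSO only and 100% = wells lacking PAFAH1B3 protein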
PAFAH1B2 FP inh – blocks human PAF acetylhydrolase 1b catalytic subunit 2. P68402. recombinant PAFAH1B2, FP-rhodamine activity probe, fluorescence polarization. inhibition, % at 3.39 µM. hit rate 1.2% among 340,000;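 active = inhibition above the mean of all tested compounds plus 3 SD, cut at about 24% in these data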;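 note: 0% = enzyme with DMSO and 100% = wells lacking PAFAH1B2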
pPAFAH inh – inhibitors of human plasma PAF acetylhydrolase (pPAFAH); Q13093; recombinant pPAFAH, FP-rhodamine probe fluorescence polarization; inhibition, % at 3.39 µM; hit rate 1.5% among 330,000; AID 463082;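 active = inhibition above the mean inhibition across the screen plus 3 SD, cut at about 25% in these data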;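 note: inhibitors block binding of the rhodamine activity-based probe so polarization drops; 0% = enzyme with DMSO and 100% = wells lacking pPAFAH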
Target sequence (Q13093 whole entry, looked up): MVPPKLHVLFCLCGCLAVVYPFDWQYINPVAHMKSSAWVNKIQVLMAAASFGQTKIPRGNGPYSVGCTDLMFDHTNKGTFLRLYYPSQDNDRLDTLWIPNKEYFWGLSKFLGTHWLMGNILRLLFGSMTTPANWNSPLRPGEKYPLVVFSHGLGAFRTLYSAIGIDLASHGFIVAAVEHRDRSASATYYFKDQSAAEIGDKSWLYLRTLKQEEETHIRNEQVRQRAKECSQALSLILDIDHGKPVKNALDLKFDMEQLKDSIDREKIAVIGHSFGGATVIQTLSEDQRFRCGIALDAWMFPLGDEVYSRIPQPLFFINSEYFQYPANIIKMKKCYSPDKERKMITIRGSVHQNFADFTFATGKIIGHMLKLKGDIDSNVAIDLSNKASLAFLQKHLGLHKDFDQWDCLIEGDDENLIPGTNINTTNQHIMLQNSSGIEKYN
* hit, by the source's call; / = not tested or not shown.

SMILES | PAFAH2 inh | PP5 inh | CTSL1 counter | PAFAH1B3 inh | PAFAH1B2 FP inh | pPAFAH inh
COC(CN(C(=O)CCl)C(C(=O)NC1CCCCC1)c1ccc(C)cc1)OC (configuration not stated) | -2.9 | 1.0 | 78.4* | -0.4 | -0.5 | 3.4
C=C(C)COc1ccc(-c2n[nH]c(C)c2Oc2ccccc2OC)c(O)c1 | 1.1 | 4.2 | 2.0 | 7.9 | 0.8 | 12.6
CN(CC(=O)Nc1ccc(Cl)cc1)CC(=O)Nc1ccc(C(N)=O)cc1 | 8.0 | -0.2 | -5.5 | 3.8 | 7.9 | 0.2
O=C(Nc1ccc(OC(F)(F)F)cc1)c1ccc2nc[nH]c2c1 | -3.7 | 3.3 | 0.6 | 5.6 | 4.5 | 1.9
COc1ccccc1/C=C/C(=O)OCC(=O)NCCC1=CCCCC1 | 24.6 | -0.2 | -5.8 | 9.8 | -4.9 | 17.8
CCN(CC)c1ccc(C(=O)n2cnc3ccccc32)cc1 | 29.6 | 2.7 | 3.7 | 6.9 | 0.6 | 29.6*
S=C(c1ccccc1)N(c1ccccc1)c1ccccc1 | 1.0 | 0.6 | 1.0 | 4.4 | 37.5* | 6.0
COc1ccc2c(c1)C(=O)[C@@H](O)[C@H](c1ccc(OC)c(Br)c1)O2 | -5.9 | 1.7 | 2.0 | 8.4 | 1.2 | 8.1
O=C(NCc1cccnc1)/C(=C/c1ccc(-c2cccc(C(F)(F)F)c2)o1)NC(=O)c1ccccc1 | -7.1 | 7.0 | 1.2 | 5.1 | 5.1 | 29.8*
COc1ccc(-c2csc(NC(=O)c3ccccc3C(=O)O)n2)cc1 | -7.0 | 2.1 | 0.1 | -1.4 | 0.7 | -2.0
O=C(c1ccccc1)N1CCC(CC2CC(c3cccc(Br)c3)=NO2)(C(=O)NCC2CCCCC2)CC1 (configuration not stated) | -1.1 | 3.9 | -2.9 | -7.0 | 0.8 | 25.9*
COc1cc(C(=O)N2CCCN(C)CC2)cc(OC)c1C | -0.9 | -0.6 | -7.0 | 6.0 | -1.4 | 6.7
CC(=O)N1CCN(c2ccc(NCc3cccc4ccccc34)cc2)CC1 | 5.2 | 1.4 | 4.3 | 6.2 | -1.3 | 30.7*
Oc1ccccc1Cn1c(-c2ccccc2O)nc2ccccc21 | -3.6 | 5.8 | -0.8 | 13.4 | 8.6 | 3.5
COc1cc(N)c(Cl)cc1C(=O)OCC(=O)NCC1CCCO1 (configuration not stated) | 8.6 | / | / | -2.0 | 5.1 | 1.6
COC(=O)CCC(=O)OC1(C)C(=O)C2=CN(C3CCCC3)C(c3ccc(OC)cc3)=CC2=C(Br)C1=O (configuration not stated) | 0.7 | 9.7* | -3.7 | 5.8 | 6.8 | 14.3
CCN1CCN(Cc2c3ccccc3cc3ccccc23)CC1 | 7.3 | 1.7 | -6.2 | 13.3 | 6.5 | 6.2
CCOC(=O)c1sc(N2C(=O)C(O)=C(C(=O)c3ccc(C)o3)C2c2cccc([N+](=O)[O-])c2)nc1C (configuration not stated) | 47.5* | 2.9 | 4.0 | 11.1 | 2.8 | 12.6
COCCN1C=C2C(=O)C(C)(OC(=O)CCC(=O)OC)C(=O)C(Br)=C2C=C1c1ccc(OC)cc1 (configuration not stated) | 0.9 | 8.9 | 6.8 | 7.6 | 12.7 | 9.2
O=C(Nc1cc2c(cc1Br)OCCO2)c1ccco1 | -7.5 | 1.0 | 2.5 | 2.9 | 2.6 | 0.8
CCOC(=O)N1CCN(C(=O)CNC(=O)c2nn(-c3ccc(OC)c(Cl)c3)c(=O)c3ccccc23)CC1 | 0.0 | 2.5 | 0.0 | 12.1 | 3.9 | 5.6
COc1cc(O)cc2cc3c(c(O)c12)C(=O)CC(C)(O)O3 (configuration not stated) | 12.6 | 2.5 | -0.6 | 19.3 | 7.0 | 25.1*
CC1(C)CC(=O)C2=C(C1)Oc1ncn(Cc3ccco3)c(=N)c1C2c1ccccc1 (configuration not stated) | 11.8 | 4.5 | 1.3 | 1.9 | 9.2 | 2.0
COc1ccc(NC(=O)C(=O)NCCC2CCCCN2S(=O)(=O)c2cccs2)cc1 (configuration not stated) | 12.4 | 1.5 | 5.1 | 0.1 | 7.1 | -2.4
CC1=C(/C=C/C(C)=C/C=C/C(C)=C\C(=O)O)C(C)(C)CCC1 | 4.1 | 1.8 | 8.0 | -0.2 | 8.7 | 27.6*
SMILES | PAFAH2 inh | PP5 inh | CTSL1 counter | PAFAH1B3 inh | PAFAH1B2 FP inh | pPAFAH inh
O=C(CCCCCNC(=O)N1CCn2c1nc1ccccc12)NCc1ccccc1Cl | -3.0 | -1.1 | -0.7 | 5.6 | -1.2 | 3.0
O=C(Cc1nnc(NC(=O)c2ccccc2)s1)N/N=C\c1ccc(O)c(O)c1 | 16.5 | 0.2 | 8.0 | 11.7 | 3.4 | 27.4*
COc1ccc(NC(=O)c2ccccc2OCc2ccc(F)cc2)c(OC)c1 | 3.9 | 3.3 | -0.9 | 9.2 | 3.4 | 2.6
O=C1NN(c2cccc(Br)c2)C(=O)/C1=C/c1ccc(-c2cc([N+](=O)[O-])ccc2O)o1 | 47.3* | -4.0 | 0.1 | 31.4* | 17.1 | 28.0*
NS(=O)(=O)c1ccc(NC(=O)CN2CCN(S(=O)(=O)c3ccc(F)cc3)CC2)cc1 | -2.3 | 0.0 | -6.4 | 4.5 | 2.6 | 2.2
CCCCc1cc(=O)oc2cc(OCC(=O)N3CCC(C(=O)O)(c4ccccc4)CC3)ccc12 | 2.8 | 4.3 | 20.3* | -0.1 | 7.2 | 13.4

Assay outcomes deposited in PubChem by The Scripps Research Institute Molecular Screening Center.
